Assay results published in PubChem BioAssay.
For some of these results: Results with a measured potency or affinity are listed apart. Calls of active or inactive are those of the source. Unless noted, the rule behind the calls is not given here.

Legend:
[1] = system: Hepatitis C virus NS3 helicase; test: blockers of NS3h binding to ssDNA – biochemical, fluorescence polarization, LOPAC1280 library, primary screen (AID 687035; in the data active = inhibition above about 37%); settings: Purified HCV NS3 helicase, Cy5-dT15 ssDNA binding fluorescence polarization; stronger effect = higher value; concentration not given here
[2] = compounds altering Cy5-DNA-NS3h complex signal – biochemical, LOPAC1280, artefact control for HCV NS3 helicase inhibitor project (AID 687037); settings: Cy5-DNA-NS3h complex fluorescence interference counterscreen
[3] = Wnt pathway potentiators raising nuclear beta-catenin – imaging, WNT3A-conditioned medium, mouse C2C12, NPC library, primary screen (AID 1117326; in the data active = nuclear beta-catenin stimulation mostly above about 4.2%, no sharp cut-off; inactive = mostly below about 10%); settings: stronger effect = higher value
[4] = stimulators of insulin release from INS-1E, primary screen, cell-based, 5 mM glucose, NPC library (AID 1117329;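 active = compound raises insulin release from rat beta cells at 5 mM glucose, no numeric limit stated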); settings: rat INS-1E insulin secretion, at 10 µM, stronger effect = higher value
[5] = growth inhibition of GSK3B-pretreated HCT116 cells – cell-based, CellTiter-Glo, 0.2 to 20 µM (AID 1117336;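 active = compounds lowering colon cancer cell viability after pretreatment blocking the GSK3B kinase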); settings: HCT116 viability after GSK3B inhibitor, at 20 µM, stronger effect = higher value
[6] = inhibition of endothelial tube formation, primary screen, imaging, VEGF stimulated, CD31 staining, tube area, NPC library (AID 1117340;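 active = compound that reduces growth-factor-driven endothelial tube area in a mixed cell culture, no cutoff stated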); settings: VEGF-stimulated ADSC/ECFC co-culture, at 10 µM, stronger effect = higher value
[7] = GLP1 release stimulators, primary, NCI-H716, NPC library (AID 1117341;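 active = compound raises GLP1 secretion from the human gut endocrine cells, with no numeric limit stated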); settings: NCI-H716 cells, at 10 µM, stronger effect = higher value
[8] = HCT116 colon cancer cell growth inhibition, primary screen, CellTiter-Glo luminescence, NPC library (AID 1117342;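 active = compounds that lower survival of HCT116 colon cancer cells in the luminescence readout, no numeric limit stated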); settings: at 20 µM (top of the series)
[9] = reduced SW480 viability measured with CellTiter-Glo, NPC library, primary (AID 1117343;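 active = compounds that lower viability of the colon cancer cells in the luminescence readout, with no numeric limit stated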); settings: CellTiter-Glo luminescence; at 20 µM (top of the series)
[10] = NPC library primary testing for decreased DLD-1 cell viability via CellTiter-Glo (AID 1117346;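 active = compounds that lower survival of DLD-1 colon cancer cells in the luminescence readout, no cutoff given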); settings: DLD-1 viability, CellTiter-Glo luminescence; at 20 µM (top of the series)
[11] = target: 6-phosphogluconate dehydrogenase, decarboxylating (Homo sapiens) (UniProt P52209); test: inhibition of human phosphogluconate dehydrogenase – biochemical, recombinant enzyme, NADPH absorbance, primary screen (AID 1159550;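 active = at least 20% inhibition of 6-phosphogluconate dehydrogenase activity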); settings: recombinant 6PGD, NADPH absorbance 341 nm; at 10 µM; stronger effect = higher value
[12] = signal quenchers or enhancers, Cy5 substrate/SSB – biochemical, NIH Clinical Collection, E. coli SSB, artefact control for HCV NS3 helicase inhibitor project (AID 743268); settings: Cy5-oligo bound E. coli SSB, fluorescence interference
[13] = system: Hepatitis C virus NS3 helicase; test: blockers of NS3h binding to DNA – biochemical, fluorescence polarization, NIH Clinical Collection, primary screen (AID 743270); settings: NS3 helicase binding to Cy5-dT15 DNA, stronger effect = higher value, concentration not given here
[14] = target: Single-stranded DNA-binding protein (Escherichia coli (strain K12)) (UniProt P0AGE0); test: SSB-ssDNA binding inhibitors – biochemical, fluorescence polarization, NIH Clinical Collection, counter-screen for HCV NS3 helicase inhibitor project (AID 743271; in the data active = inhibition above about 28%); settings: E. coli SSB-DNA binding, stronger effect = higher value, concentration not given here
[15] = compounds distorting NS3 helicase fluorescence signal – biochemical, NIH Clinical Collection, artefact control for HCV NS3 helicase inhibitor project (AID 743272); settings: fluorescence interference counterscreen, HCV NS3 helicase assay; stronger effect = lower value;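 note: HCV NS3 helicase with a Cy5 labelled single stranded DNA probe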
[16] = system: Neuropilin-2 / VEGF-C interaction (human); test: small molecules blocking Neuropilin-2/VEGF-C interaction – biochemical, microplate binding format, z-score (AID 743281); settings: microplate NRP2/VEGF-C binding assay; stronger effect = lower value
[17] = target: Calcium-dependent protein kinase 1 (Plasmodium falciparum (isolate 3D7)) (UniProt P62344); test: PfCDPK1 kinase inhibitors, biochemical, TCAMS library (AID 1159585; cut-off not given, nearly all actives have IC50 up to about 0.98 µM;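 note: inhibitors leave more ATP so luminescence rises with inhibition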); settings: recombinant PfCDPK1, Kinase-Glo ATP depletion luminescence
[18] = target: Plasmodium falciparum protein kinase 6 (PK6, PF3D7_1337100) (UniProt Q8IDW1); test: PfPK6 kinase inhibitors, biochemical, TCAMS library (AID 1159586); settings: recombinant PfPK6, Kinase-Glo ATP depletion luminescence
Sequence of Plasmodium falciparum protein kinase 6 (PK6, PF3D7_1337100) (Q8IDW1 1-305): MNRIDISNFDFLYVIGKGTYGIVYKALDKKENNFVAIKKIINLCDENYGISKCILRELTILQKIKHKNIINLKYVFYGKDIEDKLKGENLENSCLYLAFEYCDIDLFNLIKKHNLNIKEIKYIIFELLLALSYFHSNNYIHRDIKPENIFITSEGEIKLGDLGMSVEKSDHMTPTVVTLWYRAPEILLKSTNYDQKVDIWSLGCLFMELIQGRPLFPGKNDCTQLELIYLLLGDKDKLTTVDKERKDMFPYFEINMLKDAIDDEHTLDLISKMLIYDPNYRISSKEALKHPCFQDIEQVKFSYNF

Sequence of 6-phosphogluconate dehydrogenase, decarboxylating (Homo sapiens) (P52209 whole entry, looked up): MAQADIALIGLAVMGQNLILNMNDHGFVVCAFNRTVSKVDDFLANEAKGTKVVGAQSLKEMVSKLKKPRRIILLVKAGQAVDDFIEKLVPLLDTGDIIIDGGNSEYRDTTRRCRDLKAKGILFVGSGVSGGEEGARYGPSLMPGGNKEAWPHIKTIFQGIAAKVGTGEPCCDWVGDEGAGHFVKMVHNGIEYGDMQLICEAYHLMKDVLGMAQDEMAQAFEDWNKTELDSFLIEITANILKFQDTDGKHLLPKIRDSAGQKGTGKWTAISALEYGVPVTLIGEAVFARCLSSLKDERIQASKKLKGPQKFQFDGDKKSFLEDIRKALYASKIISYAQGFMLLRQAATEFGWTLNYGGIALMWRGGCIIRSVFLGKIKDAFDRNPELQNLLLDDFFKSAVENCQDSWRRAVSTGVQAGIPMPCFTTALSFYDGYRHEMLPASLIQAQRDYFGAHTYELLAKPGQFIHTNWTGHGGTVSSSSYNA
Sequence of Calcium-dependent protein kinase 1 (Plasmodium falciparum (isolate 3D7)) (P62344 whole entry, looked up): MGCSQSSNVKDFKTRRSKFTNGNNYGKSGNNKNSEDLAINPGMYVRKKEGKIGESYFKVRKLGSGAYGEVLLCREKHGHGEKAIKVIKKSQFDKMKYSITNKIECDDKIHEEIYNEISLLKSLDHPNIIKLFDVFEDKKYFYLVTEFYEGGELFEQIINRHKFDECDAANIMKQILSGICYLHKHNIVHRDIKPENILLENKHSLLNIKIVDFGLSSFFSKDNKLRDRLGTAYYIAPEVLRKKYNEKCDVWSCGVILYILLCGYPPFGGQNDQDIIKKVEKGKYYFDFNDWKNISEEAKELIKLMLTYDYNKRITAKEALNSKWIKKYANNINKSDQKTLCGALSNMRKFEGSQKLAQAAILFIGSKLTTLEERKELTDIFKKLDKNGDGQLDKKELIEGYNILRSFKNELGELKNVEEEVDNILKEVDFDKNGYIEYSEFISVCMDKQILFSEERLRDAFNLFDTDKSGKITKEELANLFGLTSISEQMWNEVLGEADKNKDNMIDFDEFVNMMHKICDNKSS

SMILES | inhibition [1] | fluorescence ratio (interference) [2] | nuclear beta-catenin stimulation ([3]; at 10 µM) | nuclear beta-catenin stimulation ([3]; stimulation, at 2 µM) [%] | insulin secretion stimulation [4] | viability decrease [5] | tube area decrease [6] | GLP1 secretion stimulation [7] | inhibition of viability [8] | viability decrease (inhibition) [9] | viability decrease (inhibition) [10] | inhibition [11] | fluorescence ratio [12] | inhibition [13] | inhibition [14] | fluorescence ratio [15] | z-score [16] | outcome [17] | outcome [18]
NC[C@H](O)c1ccc(O)c(O)c1 | -4% (inactive) | 0.9 (inactive) | -1.8% (inactive) | -1.5 | 0.1% (inactive) | 31.8% (inactive) | -25.8% (inactive) | 3.6% (inactive) | 2.5% (inactive) | 38.8% (inactive) | 8.6% (inactive) | 7.95% (inactive) |  |  |  |  |  |  | 
Cc1ncc([N+](=O)[O-])n1CCO |  |  | -0.2% (inactive) | 0.7 | -1.4% (inactive) | 55.6% (active) | -14.9% (inactive) | -0.3% (inactive) | 18.5% (inactive) | 75.1% (active) | 55% (active) | -20.7% (inactive) | 0.95 (inactive) | -2.77% (inactive) | 4.52% (inactive) | 0.88 (inactive) | -0.317 (inactive) |  | 
N[C@@H](Cc1ccc(O)c(O)c1)C(=O)O | 1% (inactive) | 1 (inactive) | 1% (inactive) | -0.9 | 2.9% (inactive) | 68.9% (active) | -13.9% (inactive) | 1.9% (inactive) | 49.9% (inactive) | 66.7% (active) | 47.5% (inactive) | 2.07% (inactive) |  |  |  |  |  |  | 
CCOc1ccc2nc3cc(N)ccc3c(N)c2c1 |  |  | 9.5% (inactive) | 0.7 | 3.5% (inactive) | 81.2% (active) | 73.3% (active) | 8.6% (inactive) | 70.6% (active) | 121% (active) | 47.2% (inactive) |  |  |  |  |  |  | inactive | inactive
CN1CCN(C2=Nc3ccccc3Oc3ccc(Cl)cc32)CC1 | -3% (inactive) | 1 (inactive) | 1.4% (inactive) | -0.5 | 0.1% (inactive) | -29.5% (inactive) | 43.3% (active) | 1.6% (inactive) | 30.1% (inactive) | 107% (active) | 85% (active) | -14% (inactive) | 0.97 (inactive) | 1.19% (inactive) | 2.21% (inactive) | 0.92 (inactive) | -0.0658 (inactive) |  | 
COC(=O)Nc1nc2ccc(C(=O)c3cccs3)cc2[nH]1 | -5% (inactive) | 0.9 (inactive) | 80.4% (active) | 81.3 | -0.3% (inactive) | 69.2% (active) | 105% (active) | -3.1% (inactive) | 60.8% (active) | 22.9% (inactive) | 58.6% (active) | -7.55% (inactive) |  |  |  |  |  |  | 
NC(N)=Nc1nc(CSCC/C(N)=N/S(N)(=O)=O)cs1 |  |  | 0.9% (inactive) | -1.4 | 2.8% (inactive) | 6.7% (inactive) | 6.4% (inactive) | 1.4% (inactive) | -8.7% (inactive) | 0.7% (inactive) | -10.3% (inactive) | 5.97% (inactive) | 0.96 (inactive) | 3.56% (inactive) | 6.83% (inactive) | 0.9 (inactive) | -0.254 (inactive) |  | 
C[C@](N)(Cc1ccc(O)cc1)C(=O)O | -1% (inactive) | 0.9 (inactive) | -0.2% (inactive) | 4.5 | -0.1% (inactive) | 0.3% (inactive) | -8.2% (inactive) | 1.3% (inactive) | -15.1% (inactive) | 42.1% (inactive) | -1.1% (inactive) | -7.56% (inactive) |  |  |  |  |  |  | 
CCCOc1ccccc1-c1nc2n[nH]nc2c(=O)[nH]1 | -1% (inactive) | 1 (inactive) | -0.2% (inactive) | 0.5 | -0.8% (inactive) | -203% (inactive) | -11.3% (inactive) | 1.4% (inactive) | 17.5% (inactive) | 9.4% (inactive) | 1% (inactive) | -4.08% (inactive) |  |  |  |  |  |  | 
NC(=O)c1ncn([C@@H]2O[C@H](CO)[C@@H](O)[C@H]2O)c1O | -3% (inactive) | 1 (inactive) | 3% (inactive) | 2.4 | -2.6% (inactive) | -1.75% (inactive) | 3.8% (inactive) | 2.6% (inactive) | -13.1% (inactive) | 2.7% (inactive) | 4.7% (inactive) | 1.32% (inactive) |  |  |  |  |  |  | 
O=C(c1ccc(F)cc1)C1CCN(CCn2c(=O)[nH]c3ccccc3c2=O)CC1 | 2% (inactive) | 1 (inactive) | 0.6% (inactive) | -1.2 | 2.5% (inactive) | 19.4% (inactive) | -2.2% (active) | 2.6% (inactive) | 52.6% (active) | 19.5% (inactive) | 16.9% (inactive) | 8.02% (inactive) |  |  |  |  |  |  | 
CN(C)CCC=C1c2ccccc2C=Cc2ccccc21 | -2% (inactive) | 1 (inactive) | -1.8% (inactive) | -0.8 | 15.2% (inactive) | -81.6% (inactive) | 1.5% (inactive) | 7.9% (inactive) | 27.1% (inactive) | 111% (active) | 7.5% (inactive) | -4.48% (inactive) |  |  |  |  |  |  | 
